# Bioassay records deposited in PubChem BioAssay by National Center for Advancing Translational Sciences (NCATS).
# Rows were chosen to be rich in hits. Some 12% of all compounds tested hit in one or more screens of this group.
# G9a block = blocks human histone lysine methyltransferase G9a; Q96KQ7; G9a H3K9 monomethylation, AlphaScreen, 2 h; Potency, µM (highest dose often 102 µM), inactives show at the top dose activity, negative = inhibition, most hits filed as inhibitors; actives 8.8% (n = 350,000); further: on the % scale 0 is the no-effect control and ±100 the full control effect; nearly all actives have a fitted effect of over 75% in size
#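 Step 1: enzyme (final 20 nM) with compound, 15 min RT. Step 2: substrate peptide 500 nM and SAM 20 uM, 2 h RT. Step 3: anti-H3K9me1 antibody and AlphaScreen beads, 10 min, then plate read.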
# BAZ2B inh = BAZ2B (human) inhibition; AlphaScreen BAZ2B-H3K14Ac peptide displacement; AID 504333; Potency, µM (top dose mostly 114 µM), for inactives: at the highest dose activity change, negative = inhibition, actives largely listed as inhibitors; actives 4.4% (n = 360,000); further: on the % scale 0 is the no-effect control and ±100 the full control effect; nearly all actives have a fitted effect of over 60% in size
# Target sequence (Q9UIF8 whole entry, looked up): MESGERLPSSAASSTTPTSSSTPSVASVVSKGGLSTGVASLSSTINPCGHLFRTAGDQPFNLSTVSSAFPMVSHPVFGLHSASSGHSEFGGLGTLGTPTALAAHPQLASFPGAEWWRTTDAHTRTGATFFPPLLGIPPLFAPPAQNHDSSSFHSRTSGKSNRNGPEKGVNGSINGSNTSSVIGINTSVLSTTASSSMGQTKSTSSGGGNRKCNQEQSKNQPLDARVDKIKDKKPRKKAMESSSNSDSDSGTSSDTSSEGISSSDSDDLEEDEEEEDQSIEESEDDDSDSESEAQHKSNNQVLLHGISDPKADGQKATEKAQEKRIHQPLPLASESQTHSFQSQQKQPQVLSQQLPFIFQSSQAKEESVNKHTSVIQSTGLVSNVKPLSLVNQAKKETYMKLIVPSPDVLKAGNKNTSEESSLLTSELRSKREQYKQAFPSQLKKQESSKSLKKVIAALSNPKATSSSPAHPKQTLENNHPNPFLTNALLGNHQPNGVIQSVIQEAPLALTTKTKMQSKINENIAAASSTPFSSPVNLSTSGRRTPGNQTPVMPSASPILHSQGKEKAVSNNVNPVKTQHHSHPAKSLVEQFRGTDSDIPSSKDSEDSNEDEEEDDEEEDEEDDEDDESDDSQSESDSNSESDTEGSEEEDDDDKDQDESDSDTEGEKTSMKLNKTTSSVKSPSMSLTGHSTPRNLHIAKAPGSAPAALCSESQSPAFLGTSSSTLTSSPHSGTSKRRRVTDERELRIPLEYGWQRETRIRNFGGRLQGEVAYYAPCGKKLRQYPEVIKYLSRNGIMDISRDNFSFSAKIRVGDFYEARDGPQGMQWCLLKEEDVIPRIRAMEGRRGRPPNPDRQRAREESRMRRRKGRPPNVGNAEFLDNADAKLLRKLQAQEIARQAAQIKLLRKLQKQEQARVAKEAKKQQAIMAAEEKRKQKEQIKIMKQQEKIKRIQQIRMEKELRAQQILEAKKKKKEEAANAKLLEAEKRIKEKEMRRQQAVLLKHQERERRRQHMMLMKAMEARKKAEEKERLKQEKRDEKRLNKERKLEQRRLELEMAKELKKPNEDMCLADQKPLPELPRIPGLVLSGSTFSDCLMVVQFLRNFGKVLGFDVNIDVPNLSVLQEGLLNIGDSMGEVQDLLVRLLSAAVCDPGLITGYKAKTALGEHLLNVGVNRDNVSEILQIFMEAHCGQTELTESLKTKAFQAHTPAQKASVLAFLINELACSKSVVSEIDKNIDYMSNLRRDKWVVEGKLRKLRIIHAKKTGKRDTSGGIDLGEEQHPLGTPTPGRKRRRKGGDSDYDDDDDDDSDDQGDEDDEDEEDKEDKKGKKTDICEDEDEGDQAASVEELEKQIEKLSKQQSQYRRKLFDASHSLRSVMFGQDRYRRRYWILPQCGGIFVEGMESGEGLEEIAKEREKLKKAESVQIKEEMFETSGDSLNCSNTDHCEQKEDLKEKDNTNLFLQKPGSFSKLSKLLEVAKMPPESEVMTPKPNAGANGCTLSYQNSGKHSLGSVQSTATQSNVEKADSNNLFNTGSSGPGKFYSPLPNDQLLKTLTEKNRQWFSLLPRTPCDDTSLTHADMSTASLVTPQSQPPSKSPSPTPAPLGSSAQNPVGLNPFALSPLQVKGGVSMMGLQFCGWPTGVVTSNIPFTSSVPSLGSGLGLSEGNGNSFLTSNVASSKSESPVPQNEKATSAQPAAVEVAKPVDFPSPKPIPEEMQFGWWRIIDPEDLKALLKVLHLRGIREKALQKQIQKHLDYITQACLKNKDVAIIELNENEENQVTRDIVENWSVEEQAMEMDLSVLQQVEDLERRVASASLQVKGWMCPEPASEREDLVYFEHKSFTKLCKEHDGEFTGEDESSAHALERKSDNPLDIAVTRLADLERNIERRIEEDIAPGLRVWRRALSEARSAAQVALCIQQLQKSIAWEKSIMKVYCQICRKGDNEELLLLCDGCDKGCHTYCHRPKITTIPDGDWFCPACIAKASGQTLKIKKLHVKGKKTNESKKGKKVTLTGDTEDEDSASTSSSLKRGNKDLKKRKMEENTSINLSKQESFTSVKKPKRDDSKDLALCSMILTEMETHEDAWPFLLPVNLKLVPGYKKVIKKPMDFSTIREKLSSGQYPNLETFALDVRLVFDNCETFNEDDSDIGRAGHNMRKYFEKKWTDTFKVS
#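 AlphaScreen displacement: compounds (up to 110uM) incubated 30 min at room temperature with a preformed 50 nM BAZ2B/50 nM biotinylated H3K14Ac peptide complex in PBS pH 7.4 with Tween-20. Donor and acceptor beads at 10 ug/mL final added, 20 min light-protected before reading.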
# HP1b chromo inh = inhibitors of HP1-beta chromodomain binding to methylated histone tails | P83916 | AlphaScreen HP1-beta / biotin-H3K9me3 peptide binding | Potency, µM (highest dose often 114 µM), without a hit: at the top dose activity change, negative = inhibition, usual class: inhibitors | actives 0.56% (n = 390,000) | AID 540317; further: nearly all actives have a fitted effect of over 70% in size
#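 AlphaScreen: HP1-beta (50 nM) preformed 30 min with biotin-H3(1-18)K9me3 peptide (50 nM) in PBS pH 7.4, 0.01% Tween-20. Compound added for 30 min at RT, then streptavidin donor/nickel chelate acceptor beads (10 ug/mL) for 30 min.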
# JMJD2A Tudor = inhibitors of human JMJD2A Tudor domain | AlphaScreen JMJD2A-Tudor / H3K4me3 peptide binding | AID 504339 | Potency, µM (doses to about 114 µM), inactives show top-dose activity change, negative = inhibition, most hits filed as inhibitors | actives 4.4% (n = 390,000) | O75164; further: on the % scale 0 is the no-effect control and ±100 the full control effect; nearly all actives have a fitted effect of over 50% in size
# Sfp PPTase inh = blocks B. subtilis Sfp PPTase activity | Biochemical Sfp PPTase activity, qHTS | Potency, µM, for inactives: largest response in the series, negative = inhibition, most hits filed as inhibitors | actives 3.5% (n = 310,000);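 further: the enzyme is Sfp with the accession as filed and its product quenches rhodamine fluorescence; 0% = enzyme reaction without inhibitor and -100% = no enzyme wells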
#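 Sfp 15 nM + cpd, 15 min RT; start w/ rhodamine-CoA 5 uM, BHQ-2-YbbR 12.5 uM (final); 50 mM Hepes pH 7.6, 10 mM MgCl2, 0.01% NP-40, 0.01% BSA; read 525/598 nm at 0 and 30 min.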
# PLK1 PBD block = inhibitors of human PLK1 polo-box domain binding; Plk1 PBD binding of FITC phosphopeptide, fluorescence polarization; AID 720504; actives 2.8% (n = 360,000); P53350; Potency, µM, without a hit: max response, negative = inhibition, hits mostly inhibitors; further: series mostly up to about 57 µM; on the % scale 0 is the no-effect control and ±100 the full control effect; nearly all actives have a fitted effect of over 65% in size
# Active calls of the source: *; ? = inconclusive; · = no result given; [ ] = dose if it differs, or a comment. The call rests on the fitted dose curve; in most records, active means well fitted curve in the direction sought with a large enough effect; inconclusive means small, poorly fitted or top-dose-only effect, or another doubt; inactive means no such curve, though single readings can be large; an effect the other way counts as inactive or inconclusive. Potency means the concentration at half of the fitted maximal effect.
SMILES,G9a block,BAZ2B inh,HP1b chromo inh,JMJD2A Tudor,Sfp PPTase inh,PLK1 PBD block
C[C@H](CO)N1C[C@H](C)[C@H](CN(C)S(C)(=O)=O)Oc2c(cccc2N(C)C)C1=O,·,·,37%,-8%,·,-15%
Cc1ccc(S(=O)(=O)N2CCN(c3nc(-c4ccnnc4)nc4ccccc34)CC2)cc1,·,·,32%,32µM*,·,·
CCN(CC)c1ccc(N=Cc2c(C)[nH]c3ccccc23)cc1,14µM*,13µM*,32µM*,35µM*,50µM*,-8%
CCCNC(=O)[C@H]1O[C@@H]1C(=O)N[C@H](C(=O)N1CCC[C@H]1C(=O)OC)[C@@H](C)CC,41%[59 µM],·,·,·,21%,·
Nc1scc2c(C(=O)N/N=C/c3ccc(Cl)cc3)nn(-c3ccccc3)c(=O)c12,?,?,-24%,45µM*,14µM*,?
COCCCN=C1NN=C(c2cc(C)n(-c3ccccc3F)c2C)CS1,50µM*,71µM*,-4%,?,?,?
CCOC(=O)C(C)NC(=O)c1cc2c(=O)[nH]c3ccc(C)cc3c2s1 (stereo not drawn),-3%[59 µM],6%,34%,1%,·,·
COc1ccc2[nH]c(=O)c(CN(Cc3ccccc3OC)Cc3nnnn3CC3CCCO3)cc2c1 (stereo not drawn),-8%,16%,23%,-12%,?,-1%
CC(=O)c1cccc(NS(=O)(=O)c2ccc(N/C=C/C(=O)c3ccc(F)cc3)cc2)c1,8.9µM*,?,16%,-20%,22%,0%
CCC(=O)Nc1ccc(C(=O)CN2CCC(C)CC2)cc1,10µM*,-7%,·,·,-15%,·
O=C(NCCN1CCOCC1)c1cc(Cl)ccc1Cl,19%,-1%,27%,-15%,1%,-13%
CCN(C(=O)CSc1nc2ccccc2o1)c1c(N)n(Cc2ccccc2)c(=O)[nH]c1=O,7.1µM*,9%,11%,-11%,·,-23%
O=C(CN1CCN(CC(=O)Nc2ccccc2F)CC1)Nc1ccc2c(c1)OCCO2,35µM*,-16%,20%,-10%,24%,-13%
COc1cccc(CNC(=O)C2CCC(CNS(=O)(=O)c3cccc4cccnc34)CC2)c1 (stereo not drawn),-30%,-29%,8%[57 µM],-18%,1%,-11%
CCOC(=O)Cc1csc(N/N=C\c2cccc(Br)c2)n1,-27%[0.0925 µM],-3%,8%,28µM*,-26%,24µM*
CCOc1ccccc1CNC(=O)CCc1cn(C)c2ccccc12,-19%,?,18%,?,-2%,3%
NC(N)=N/N=C(\N=Nc1ccccc1)c1ccc(Cl)cc1,·,·,?,22µM*,·,0%
Cc1ccc(NC(=O)C(=O)NCCCN2CCCC2=O)cc1,1%,-9%,20%,-7%,·,-8%
C=C(C)Cn1c(SCC(=O)Nc2ccccc2C)nc2sc3c(c2c1=O)CCCC3,-51%[59 µM],-4%,-4%,-13%,·,·
Cc1ccc(N2CCOCC2)c2c1C(=O)c1ccccc1C2=O,3.5µM*,14µM*,13µM*,32µM*,1%,-13%
O=C(c1cccc(S(=O)(=O)N2CCN(c3ccccc3)CC2)c1)N1CCN(c2ccccc2O)CC1,?,-23%,7%,-18%,·,4%
COc1ccc(OC)c(NC(=O)c2c(NCc3ccc(OC)c(OC)c3)sc3c2CCC3)c1,?,-22%,-6%,?,·,·
Cc1ccc(N(Cc2cc3ccc(C)cc3[nH]c2=O)S(=O)(=O)c2ccccc2)cc1,15%,-20%,21%,-8%,7%,-16%
COc1cc(OC)c(NC(=O)C(C)n2nc(-c3ccc(C)cc3)c3c(c2=O)CCCC3)cc1Cl (stereo not drawn),?,-32%,9%,-29%,·,·
CCOC(=O)C1=CN(CC2CCCCC2)CCC1=O,·,·,19%,-16%,·,-8%
SMILES,G9a block,BAZ2B inh,HP1b chromo inh,JMJD2A Tudor,Sfp PPTase inh,PLK1 PBD block
COc1ccc(Cl)cc1NS(=O)(=O)c1cccc(C(=O)NCC2(N(C)C)CCCCC2)c1,0%[0.501 µM],-9%,9%,-19%,-1%,0%
CCCc1cc(=O)[nH]c(SCC(=O)Nc2cccc(S(=O)(=O)N3CCCCC3)c2)n1,-43%[59 µM],-13%,45%,-11%,·,-3%
Cc1ccccc1-n1c(=O)n(Cc2ccccc2)c(=O)c2[nH]cnc21,21%[59 µM],-1%,12%,0%,2%,-12%
Cc1cc(C)c2c(=O)n(CC(=O)NCCCN3CCN(c4ccccc4F)CC3)sc2n1,1.1µM*,?,2.5µM*,1µM*,4.5µM*,2.1µM*
NC(=O)c1c(NC(=O)Cc2ccccc2)sc2c1CCN(Cc1ccccc1)C2,-7%,-1%,46%,3%,2%,4%
Cc1ccc(C)c(NC(=O)COC(=O)c2ccc(S(=O)(=O)N3CCCC3)cc2)c1,·,·,·,·,·,-18%
Cc1cc(C(=O)COC(=O)c2cc(O)c3ccccc3c2O)c(C)n1CC1CCCO1 (stereo not drawn),10µM*,50µM*,28µM*,32µM*,79µM*,8.4µM*
CN(C)C(=O)c1ccc(-c2nnc(OCc3nc4ccccc4n3C)c3ccccc23)cc1,·,·,14%,-8%[11.4 µM],·,-23%
C=CCN(CC=C)C(=S)NC(=O)c1ccc(OC)cc1,·,?,-1%,-17%,-11%,?
CC(C)CNC1=CC(=O)CC(c2ccco2)C1 (stereo not drawn),-1%[59 µM],?,-11%,-34%,?,-22%
CCOC(=O)N/N=C1/C[C@@H](O)[C@@H](O)[C@@H]2[C@@H]3C(=O)N(C(C)(C)C)C(=O)[C@H]3CC[C@@H]12,·,·,·,·,4%,·
Cc1c(Cc2ccccc2)sc(NC(=O)C(C)(C)C)c1C(N)=O,14µM*,?,?,-35%,20µM*,19µM*
O=C(NC(Cc1ccccc1)C(=O)O)/C(=C/c1ccc([N+](=O)[O-])cc1)NC(=O)c1ccc(Br)o1 (stereo not drawn),-21%,-29%,36%,2%,13%,-4%
Cc1ccc(N2C(=O)CC(Sc3ccccc3C(=O)O)C2=O)cc1C (stereo not drawn),1.6µM*,-32%,2%,-9%[11.4 µM],50µM*,?
Cc1ccc(-c2cc(NC(=O)CCl)n(-c3ccccc3)n2)cc1,-46%,-18%,-3%,79µM*,13%,27µM*
CCOC(=O)N/N=C1/C[C@@H](O)[C@@H](O)[C@@H]2[C@@H]3C(=O)N([C@@H](C)c4ccccc4)C(=O)[C@H]3CC[C@@H]12,·,·,·,·,-6%,·
COc1cc(CN2CCCCC2)ccc1OCc1ccccc1,·,?,?,32µM*,-18%,-3%
CC(=O)NC(c1ccccc1)c1cc([N+](=O)[O-])c2cccnc2c1O (stereo not drawn),10µM*,3.5µM*,-3%,10µM*,2.2µM*,1%
Oc1ccc(/C=N/N=C(c2ccccc2)c2ccccc2)c(O)c1O,1.4µM*,25µM*,45µM*,56µM*,2.8µM*,12µM*
Cn1ncc(Cl)c1C(=O)N1CCN(C23CC4CC(CC(C4)C2)C3)CC1,·,-8%,4%,89µM*,13%,-15%
